Laboratory results: PubChem BioAssay (NCATS)
Results filed as inconclusive are left out. Entries that show only a call come without a potency. Activity calls are given as the source filed them. Unless noted, the call rests on the fitted dose curve; in most records, active means well fitted curve in the direction sought with a large enough effect; inconclusive means small, poorly fitted or top-dose-only effect, or another doubt; inactive means no such curve, though single readings can be large; an effect the other way counts as inactive or inconclusive.

Legend:
[1] = High-throughput drug toxicity screening in the BPDCN cell line Gen2.2 (AID 1224824; call rule not given here;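 further: cells exposed to compounds for 48 h before reading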); conditions: Gen2.2 BPDCN cells; at 45.8 µM (top of the series) unless noted
Summary of the method: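 Gen2.2 cells, 500 per well in phenol red-free RPMI with 10% FBS, exposed to compounds 48 h at 37 C, 5% CO2; viability by CellTiter-Glo luminescence. Percent activity scaled to DMSO (100%) and 9.2 uM bortezomib final (0%).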

[2] = High-throughput drug toxicity screening in the BPDCN cell line Cal-1 (AID 1224825; call rule not given here); conditions: Cal-1 BPDCN cell viability, qHTS; at 45.8 µM (top of the series) unless noted
Summary of the method: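 Percent activity derived from CellTiter-Glo luminescence, scaling DMSO to 100% and 9.2 uM final bortezomib to 0%. BPDCN Cal-1 cells (500/well, RPMI plus 10% FBS) incubated with compounds 48 hours at 37C before reading.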

[3] = qHTS assay for measurement of the activity of small molecule inhibitors on Zika virus induced Caspase-3 activity in human astrocytoma cells (AID 1224859)
Summary of the method: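 In SNB-19 cells plated at 250 cells/well and grown 16-20 h, compounds were applied 1 h before ZIKV (2 FFU/cell). Six hours later caspase-3/7 luminescence was recorded.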

[4] = qHTS Screen of the MIPE 4.0 Collection Against Ewings Sarcoma (RDES) (AID 1259252); further: nearly all actives have a fitted effect of over 35% in size; further: potency means the concentration at half of the fitted maximal effect
Summary of the method: (§1)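 Cells plated in serum-containing RPMI (5% FBS) and treated with compound dilutions for 48 h. Readout luminescent viability; normalization relied on vehicle (no inhibition) and media-only columns (full inhibition).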

[5] = qHTS assay for measurement of the activity of small molecule inhibitors on Zika virus induced Caspase-3 activity in human iPSC derived neural progenitor cells (hNPCs) (AID 1224857); further: nearly all actives have a fitted effect of over 65% in size; further: potency means the concentration at half of the fitted maximal effect
Summary of the method: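 Caspase-3/7 induction by a 6-hour ZIKV infection was quantified with a luminescent Caspase-Glo 3/7 reagent incubated 30 minutes at room temperature. Compounds were preincubated with hNPCs for 1 hour; inhibition was calculated against uninfected and infected control wells.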

[6] = qHTS Screen of the MIPE 4.0 Collection Against Ewings Sarcoma (TC71) (AID 1259253); further: nearly all actives have a fitted effect of over 40% in size; further: potency means the concentration at half of the fitted maximal effect
Summary of the method: as §1

[7] = qHTS Screen of the MIPE 4.0 Collection Against Ewings Sarcoma (EW8) (AID 1259255); further: nearly all actives have a fitted effect of over 35% in size; further: potency means the concentration at half of the fitted maximal effect
Summary of the method: as §1

[8] = qHTS Screen of the MIPE 4.0 Collection Against Ewings Sarcoma (TC32) (AID 1259256); further: nearly all actives have a fitted effect of over 45% in size; further: potency means the concentration at half of the fitted maximal effect
Summary of the method: as §1

[9] = qHTS assay to identify small molecule inhibitors of chordoma cells - UCH-2 (AID 1259356)
[10] = qHTS assay to identify small molecule inhibitors of chordoma cells - UCH-1 (AID 1259355); further: nearly all actives have a fitted effect of over 55% in size
Summary of the method: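 800 cells/well, overnight attach; compounds pinned at 15 concs, then auranofin/camptothecin/doxorubicin/rubitecan/topotecan combo added; 48hr 37 C, 5% CO2; CellTiter-Glo, 30min RT, luminescence.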

SMILES | cell viability, % of control (lower = more cytotoxic) [1] | viability (% of control) [2] | Potency [3] | Potency [4] | Potency [5] | Potency [6] | Potency [7] | Potency [8] | outcome [9] | Potency [10] | activity, negative = inhibition [10]
CN(C)c1ccc(Nc2nc(N)n(C(=O)c3c(F)cccc3F)n2)cc1 | 73.4% | 14.1% | inactive | 5.9 µM (active) | – | – | – | – | – | – | –
Cc1cnc(Nc2ccc(OCCN3CCCC3)cc2)nc1Nc1cccc(S(=O)(=O)NC(C)(C)C)c1 | – | 72.4% | inactive | inactive | inactive | inactive | inactive | – | – | – | –
CC(C)(C)OC(=O)CN(Cc1ccc(Cl)cc1)Cc1ccc([N+](=O)[O-])s1 | – | 30.5% | inactive | inactive | 10.5 µM (active) | 2.35 µM (active) | – | – | – | – | –
N#Cc1ccc(C(c2ccc(C#N)cc2)n2cncn2)cc1 | 33% | 70.2% | inactive | – | inactive | – | 20.9 µM (active) | 14.8 µM (active) | inactive | – | –
COc1ccc(-c2c(-c3ccc(O)cc3O)n[nH]c2C)cc1 | 96.4% [at 92.2 µM] | 61.9% [at 92.2 µM] | inactive | – | inactive | – | – | inactive | – | – | –
CCC(C)N(C)C(=O)c1cc2ccccc2c(-c2ccccc2Cl)n1 (stereo not given) | 95% | 94.3% | inactive | – | inactive | 23.5 µM (active) | – | – | – | – | –
C[C@@H]1CN(Cc2ccc(F)cc2)[C@@H](C)CN1C(=O)c1cc2c(C(=O)C(=O)N(C)C)cn(C)c2cc1Cl | 160% | 70.3% | inactive | – | inactive | – | 23.5 µM (active) | – | – | – | –
Nc1nc2ccc(OC(F)(F)F)cc2s1 | 93.2% | 103% | inactive | – | inactive | – | – | – | inactive | inactive | –
COCCNCCCn1c(C(=O)CF)c(-c2ccc(C)cc2)c2c(N)ncnc21 | 77.9% | 85.7% | inactive | – | inactive | 16.6 µM (active) | inactive | – | – | – | –
CCC(C)n1ncn(-c2ccc(N3CCN(c4ccc(OC[C@H]5CO[C@](Cn6cncn6)(c6ccc(Cl)cc6Cl)O5)cc4)CC3)cc2)c1=O (stereo not given in full) | 92.6% | 93.9% | inactive | – | inactive | inactive | inactive | inactive | inactive | – | –
COc1ccc(-c2ccc3c(N4CCOC[C@H]4C)nc(N4CCOC[C@H]4C)nc3n2)cc1CO | 11.3% | 22% | inactive | – | inactive | 0.0332 µM (active) | 0.0264 µM (active) | 0.0264 µM (active) | – | – | –
Cc1ccnc(NS(=O)(=O)c2ccc(NC(=O)Nc3ccc(S(=O)(=O)Nc4nccc(C)n4)cc3)cc2)n1 | – | 24.4% | inactive | – | inactive | – | – | – | – | – | –
Nc1nccc(-c2ccc3noc(-c4ccc(Cl)cc4)c3c2)n1 | 68.4% | 46.9% | inactive | 5.9 µM (active) | inactive | – | – | 23.5 µM (active) | – | – | –
CCC(=O)N[C@H]1CC[C@H](C(=O)N(C)c2ccc(-c3nc4ccccc4o3)cc2)C1 | 198% | 92.1% | inactive | – | inactive | 2.35 µM (active) | – | – | – | – | –
CN[C@@H](C)C(=O)N[C@H]1CCCC[C@H]2CC[C@@H](C(=O)N[C@@H](c3ccccc3)c3cn(CCCCc4ccc(CCCCn5cc([C@@H](NC(=O)[C@@H]6CC[C@@H]7CCCC[C@H](NC(=O)[C@H](C)NC)C(=O)N76)c6ccccc6)nn5)cc4)nn3)N2C1=O | 28% | 1.94% | inactive | – | inactive | – | 26.4 µM (active) | 18.7 µM (active) | – | – | –
Cc1cccc(-c2nn(C(=S)Nc3ccccc3)cc2-c2ccnc3ccccc23)n1 | 560% | 91.8% | inactive | – | inactive | – | inactive | inactive | – | – | –
Nc1ncnc2nc(-c3ccc(N4CCOCC4)nc3)cc(-c3cccc(Br)c3)c12 | 76% | 55.4% | inactive | – | inactive | 20.9 µM (active) | – | – | – | – | –
CCOC(=O)N[C@@H]1CC[C@@H]2[C@@H](C1)C[C@H]1C(=O)O[C@H](C)[C@H]1[C@@H]2C=Cc1ccc(-c2cccc(F)c2)cn1 | 14.3% | 20% | inactive | – | inactive | 20.9 µM (active) | – | 18.7 µM (active) | – | – | –
COc1ccc2nc(S(=O)Cc3ncc(C)c(OC)c3C)[nH]c2c1 (stereo not given) | 138% | 96.8% | inactive | 16.6 µM (active) | inactive | – | – | – | inactive | inactive | –
CCc1cncnc1N1CCN(Cc2nc3ccc(C(F)(F)F)cc3[nH]2)CC1 | 130% | 91.1% | inactive | 20.9 µM (active) | inactive | – | – | 16.6 µM (active) | – | – | –
CC1(C)Cc2c(-c3ccccc3)c(-c3ccc(Cl)cc3)c(CC(=O)O)n2C1 | – | 78.3% | inactive | – | inactive | 16.6 µM (active) | – | – | – | – | –
N[C@@H]1CONC1=O | – | 97.9% | inactive | inactive | inactive | inactive | inactive | inactive | inactive | inactive | –
CCn1cc(C(=O)O)c(=O)c2cc(F)c(N3CCNC(C)C3)c(F)c21 (stereo not given) | – | 107% | inactive | inactive | inactive | inactive | inactive | inactive | inactive | inactive | –

SMILES | cell viability, % of control (lower = more cytotoxic) [1] | viability (% of control) [2] | Potency [3] | Potency [4] | Potency [5] | Potency [6] | Potency [7] | Potency [8] | outcome [9] | Potency [10] | activity, negative = inhibition [10]
NS(=O)(=O)c1cc2c(cc1Cl)NC=NS2(=O)=O | – | 26.7% | inactive | inactive | inactive | inactive | inactive | inactive | inactive | inactive | –
Cc1ccc(-n2nc(C(C)(C)C)cc2NC(=O)Nc2ccc(OCCN3CCOCC3)c3ccccc23)cc1 | – | 64.8% | inactive | 29.6 µM (active) | – | 20.9 µM (active) | – | 20.9 µM (active) | – | – | –
CCOC(=O)N1CCC(=C2c3ccc(Cl)cc3CCc3cccnc32)CC1 | – | 87.3% | inactive | 26.4 µM (active) | inactive | 26.4 µM (active) | 26.4 µM (active) | 23.5 µM (active) | inactive | inactive | –
Cc1ccc(NC(=O)c2cccc(C(C)(C)C#N)c2)cc1Nc1ccc2ncn(C)c(=O)c2c1 | – | 14% | inactive | 14.8 µM (active) | inactive | – | 14.8 µM (active) | – | – | – | –
O=C(Nc1nc2ccccc2n1CCN1CCOCC1)c1cccc([N+](=O)[O-])c1 | – | 4.89% | inactive | 20.9 µM (active) | inactive | 23.5 µM (active) | – | 18.7 µM (active) | – | – | –
Cn1cc(-c2ccc3nnc(C(F)(F)c4ccc5ncccc5c4)n3n2)cn1 | – | 64.2% | inactive | – | inactive | – | – | 0.833 µM (active) | – | – | –
Cn1cnc2c(F)c(Nc3ccc(Br)cc3Cl)c(C(=O)NOCCO)cc21 | – | 23.1% | inactive | – | inactive | 16.6 µM (active) | 2.64 µM (active) | 20.9 µM (active) | – | – | –
CNC(=O)c1ccc(N2C(=S)N(c3ccc(C#N)c(C(F)(F)F)c3)C(=O)C2(C)C)cc1F | – | 112% | inactive | inactive | inactive | inactive | inactive | inactive | – | – | –
Cc1cc(SCc2sc(-c3ccc(C(F)(F)F)cc3)nc2C)ccc1OCC(=O)O | – | 114% | inactive | inactive | inactive | 16.6 µM (active) | – | 5.26 µM (active) | – | – | –
O=C1[C@H](Cc2ccc(O)cc2)N2C(=O)CCN(C(=O)NCc3ccccc3)[C@H]2CN1Cc1cccc2ccccc12 | – | 31.2% | inactive | – | inactive | 2.96 µM (active) | – | 1.87 µM (active) | – | – | –
OC(CN1CCC(Cc2ccc(F)cc2)CC1)c1ccc(Cl)cc1 (stereo not given) | – | 99.3% | inactive | inactive | inactive | inactive | inactive | inactive | inactive | – | 16.1% [at 9.21 µM] (inactive)
CC(C)C[C@H](NC(=O)[C@@H](O)[C@H](N)Cc1ccccc1)C(=O)O | – | 38.3% | inactive | 23.5 µM (active) | inactive | 26.4 µM (active) | – | 23.5 µM (active) | – | – | –
O=NN(CCCl)C(=O)NCCCl | – | 103% | inactive | inactive | inactive | inactive | – | inactive | inactive | inactive | –
Cc1cc(C=c2sc3nc4ccccc4n3c2=O)c(C)n1-c1ccccc1 | – | 103% | inactive | inactive | – | – | – | – | – | – | –
CCN(CC)CCCC(C)Nc1ccnc2cc(Cl)ccc12 (stereo not given) | – | 21.4% | inactive | inactive | inactive | inactive | inactive | inactive | inactive | inactive | –
COc1cc(F)c(F)c(Nc2ccc(I)cc2F)c1NS(=O)(=O)C1(C[C@H](O)CO)CC1 | – | 82.2% | inactive | 20.9 µM (active) | inactive | 16.6 µM (active) | – | 11.8 µM (active) | – | – | –
CC(c1cc2ccccc2s1)N(O)C(N)=O (stereo not given) | – | 110% | inactive | inactive | inactive | inactive | – | inactive | inactive | inactive | –
Cc1c(C)c2c(c(C)c1O)CCC(C)(COc1ccc(CC3SC(=O)NC3=O)cc1)O2 (stereo not given) | – | 91.7% | inactive | inactive | inactive | inactive | inactive | inactive | inactive | inactive | –
CN(C)c1ccc(C2Nc3ccc4ccccc4c3C3=C2C(=O)CC(C)(C)C3)cc1Br (stereo not given) | – | 111% | inactive | – | inactive | – | inactive | 16.6 µM (active) | – | – | –
Clc1cccc(Cl)c1NC1=NCCN1 | – | 113% | inactive | inactive | inactive | inactive | inactive | inactive | inactive | inactive | –
CC(C[N+](C)(C)C)OC(N)=O (stereo not given) | – | 120% | inactive | inactive | inactive | inactive | inactive | inactive | inactive | inactive | –
COc1cc(Nc2ncc3c(n2)-c2ccc(Cl)cc2C(c2c(F)cccc2OC)=NC3)ccc1C(=O)O | – | 28.7% | inactive | – | inactive | 1.87 µM (active) | 0.0743 µM (active) | 0.059 µM (active) | – | – | –
